Results published in PubChem BioAssay (Tox21).
Records with an inconclusive call do not appear. Some compounds were tested as several samples or in several runs, with calls that do not always agree. Active and inactive are the calls of the source. Unless noted, calls follow the shape of the dose curve; as a rule, active = well fitted curve in the direction sought with a large enough effect in the repeat runs; inconclusive = weak or mixed curves; inactive = no such curve, though single readings can be large; an effect the other way counts as inactive or inconclusive.

What was measured:
[1] = qHTS assay to identify small molecule antagonists of the thyroid receptor (TR) signaling pathway (AID 743065); also: nearly all actives have a fitted effect of over 55% in size; also: potency is read from the fitted curve at half-maximal effect; as to activity, negative = inhibition: series mostly up to about 70 µM
Summary of the method: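 Antagonism measured as loss of luciferase signal in GH3 cells stably carrying a TRE-luciferase reporter, co-treated with compound and T3 (1 nM final) for 23.5 h at 37 C. Viability was read in the same well by CellTiter-Fluor.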

[2] = test system: thyroid hormone receptor (rat, GH3 cells); assay: qHTS assay to identify small molecule agonists of the thyroid receptor (TR) signaling pathway (AID 743066; calls by dose curve)
[3] = qHTS assay to identify small molecule antagonists of the estrogen receptor alpha (ER-alpha) signaling pathway - cell viability counter screen (AID 743074; calls by dose curve;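 also: HEK293 cells carrying ER-alpha-UAS-bla reporter stimulated with 17beta-estradiol; nearly all actives have a fitted effect of over 45% in size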)
[4] = qHTS assay to identify small molecule antagonists of the estrogen receptor alpha (ER-alpha) signaling pathway using the BG1 cell line - cell viability counter screen (AID 743081);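 also: compound given together with 17beta-estradiol as the ER stimulus; nearly all actives have a fitted effect of over 45% in size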; also: potency is read from the fitted curve at half-maximal effect; as to activity change, negative = cytotoxicity: series mostly up to about 70 µM
Aromatase (Homo sapiens) = Aromatase (Homo sapiens) (UniProt P11511); assay: qHTS assay to identify aromatase inhibitors (AID 743083); also: series mostly up to about 70 µM; nearly all actives have a fitted effect of over 55% in size
Aromatase (Homo sapiens), sequence (P11511 whole entry, looked up): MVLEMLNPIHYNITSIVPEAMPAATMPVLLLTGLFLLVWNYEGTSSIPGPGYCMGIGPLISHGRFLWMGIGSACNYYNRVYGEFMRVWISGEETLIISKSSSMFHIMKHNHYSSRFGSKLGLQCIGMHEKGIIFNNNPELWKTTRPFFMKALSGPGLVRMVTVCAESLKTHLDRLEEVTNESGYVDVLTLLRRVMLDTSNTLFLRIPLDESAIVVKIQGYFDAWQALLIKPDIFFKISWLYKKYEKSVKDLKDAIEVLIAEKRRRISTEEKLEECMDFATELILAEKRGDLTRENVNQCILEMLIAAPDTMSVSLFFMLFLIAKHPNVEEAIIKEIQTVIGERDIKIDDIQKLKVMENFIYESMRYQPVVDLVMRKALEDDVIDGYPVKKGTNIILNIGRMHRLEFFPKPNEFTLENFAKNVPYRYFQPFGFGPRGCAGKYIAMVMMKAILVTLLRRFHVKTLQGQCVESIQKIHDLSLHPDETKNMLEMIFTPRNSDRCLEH

[5] = qHTS assay to identify aromatase inhibitors - cell viability counter screen (AID 743084);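 also: cells stimulated with testosterone during compound exposure; nearly all actives have a fitted effect of over 55% in size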; also: potency is read from the fitted curve at half-maximal effect
[6] = target: Aryl hydrocarbon receptor (Homo sapiens) (UniProt P35869); assay: qHTS assay to identify small molecule that activate the aryl hydrocarbon receptor (AhR) signaling pathway (AID 743085);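 also: HG2L7.5c1 human HepG2 liver cells with stably integrated DRE-driven firefly reporter; series mostly up to about 70 µM; nearly all actives have a fitted effect of over 15% in size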
Aryl hydrocarbon receptor (Homo sapiens), sequence (P35869 whole entry, looked up): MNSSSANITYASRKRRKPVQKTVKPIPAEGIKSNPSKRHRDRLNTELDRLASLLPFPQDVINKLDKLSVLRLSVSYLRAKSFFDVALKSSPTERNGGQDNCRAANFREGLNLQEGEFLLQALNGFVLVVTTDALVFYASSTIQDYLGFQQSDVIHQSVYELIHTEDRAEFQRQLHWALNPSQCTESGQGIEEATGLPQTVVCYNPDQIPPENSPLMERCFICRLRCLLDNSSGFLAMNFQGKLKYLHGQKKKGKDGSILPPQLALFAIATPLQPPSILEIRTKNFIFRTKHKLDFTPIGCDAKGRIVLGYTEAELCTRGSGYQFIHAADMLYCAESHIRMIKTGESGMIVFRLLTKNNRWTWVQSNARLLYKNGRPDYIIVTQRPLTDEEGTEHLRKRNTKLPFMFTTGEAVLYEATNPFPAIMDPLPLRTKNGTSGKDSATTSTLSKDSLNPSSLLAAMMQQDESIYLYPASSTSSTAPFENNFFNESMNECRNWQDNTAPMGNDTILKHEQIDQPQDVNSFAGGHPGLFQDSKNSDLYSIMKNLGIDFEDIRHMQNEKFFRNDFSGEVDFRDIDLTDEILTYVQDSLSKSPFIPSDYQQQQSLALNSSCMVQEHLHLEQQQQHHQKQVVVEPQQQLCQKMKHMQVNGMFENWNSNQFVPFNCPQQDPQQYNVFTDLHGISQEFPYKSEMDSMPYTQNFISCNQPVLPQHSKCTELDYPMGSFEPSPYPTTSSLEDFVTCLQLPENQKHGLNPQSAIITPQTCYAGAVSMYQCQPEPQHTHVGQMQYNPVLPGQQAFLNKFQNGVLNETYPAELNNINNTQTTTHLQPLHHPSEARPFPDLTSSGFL
Summary of the method: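 Stably transfected human liver carcinoma cells (HG2L7.5c1; 20 DRE-firefly luciferase) were incubated 5 h, dosed, and kept 24 h at 37C. Agonism was scored from increased luciferase luminescence.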

[7] = target: Peroxisome proliferator-activated receptor gamma (Homo sapiens) (UniProt P37231); assay: qHTS assay to identify small molecule agonists of the peroxisome proliferator-activated receptor gamma (PPARg) signaling pathway (AID 743094; active = well fitted activation curve with a large enough effect in the signal ratio in the repeat runs, not every such curve was filed as active; the % refers to the signal ratio; also: potency is read from the fitted curve at half-maximal effect)
Peroxisome proliferator-activated receptor gamma (Homo sapiens), sequence (P37231 whole entry, looked up): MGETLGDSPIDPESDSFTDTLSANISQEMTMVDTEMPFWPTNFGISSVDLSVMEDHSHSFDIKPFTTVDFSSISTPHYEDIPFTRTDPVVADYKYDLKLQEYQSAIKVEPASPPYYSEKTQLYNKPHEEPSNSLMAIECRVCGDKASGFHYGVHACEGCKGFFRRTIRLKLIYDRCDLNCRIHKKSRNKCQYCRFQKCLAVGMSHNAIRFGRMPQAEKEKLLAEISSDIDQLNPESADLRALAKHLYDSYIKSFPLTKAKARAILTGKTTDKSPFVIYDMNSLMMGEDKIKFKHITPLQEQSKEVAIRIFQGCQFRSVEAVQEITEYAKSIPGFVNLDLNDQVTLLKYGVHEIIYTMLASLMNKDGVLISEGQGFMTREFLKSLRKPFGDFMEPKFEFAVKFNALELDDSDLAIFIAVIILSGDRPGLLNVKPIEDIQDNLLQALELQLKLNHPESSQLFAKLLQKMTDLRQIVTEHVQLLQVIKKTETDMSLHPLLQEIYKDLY
Summary of the method: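 Following 5 h plating at 37C, PPARg-bla HEK293H cells receive compound or DMSO for 17 h; fluorescence intensity is recorded after LiveBLAzer B/G loading for 1 h at room temperature.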

[8] = target: Peroxisome proliferator-activated receptor gamma (Homo sapiens) (UniProt P37231); assay: qHTS assay to identify small molecule antagonists of the peroxisome proliferator-activated receptor gamma (PPARg) signaling pathway (AID 743191; calls by dose curve; also: series mostly up to about 63 µM; nearly all actives have a fitted effect of over 30% in size)
Summary of the method: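 Beta-lactamase reporter under UAS control in HEK293H PPARg-bla cells; compound treatment 17 h at 37C. Read-out: fluorescence intensity after 1 h room-temperature incubation with LiveBLAzer B/G FRET substrate.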

[9] = qHTS assay to identify small molecule antagonists of the peroxisome proliferator-activated receptor gamma (PPARg) signaling pathway - cell viability counter screen (AID 743194); also: nearly all actives have a fitted effect of over 55% in size
Summary of the method: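 Viability was measured as CellTiter-Glo luminescence in GeneBLAzer PPARg UAS-bla HEK293H cells. These cells had been exposed 17 h at 37 C to compounds together with rosiglitazone at 50 nM final, with the beta-lactamase readout taken in the same wells.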

[10] = qHTS assay for small molecule agonists of the antioxidant response element (ARE) signaling pathway (AID 743202; active = well fitted activation curve with a large enough effect in the signal ratio in the repeat runs, not every such curve was filed as active; the % refers to the signal ratio)
Summary of the method: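 Quantitative high-throughput format in HepG2 cells bearing an integrated ARE-beta-lactamase reporter. Compound exposure lasted 16 h at 37 C, and fluorescence was read 2 h after adding LiveBLAzer B/G substrate at room temperature.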

[11] = qHTS assay for small molecule agonists of the antioxidant response element (ARE) signaling pathway - cell viability counter screen (AID 743203; calls by dose curve; also: nearly all actives have a fitted effect of over 55% in size)
Summary of the method: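 Compounds in DMSO were pinned onto ARE-bla HepG2 cells plated 5 hrs earlier at 2,000 cells/well. Sixteen hours later at 37C/5% CO2, CellTiter-Glo was added and luminescence measured after 30 min at room temperature.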

[12] = qHTS assay for small molecule activators of the heat shock response signaling pathway - cell viability counter screen (AID 743209); also: nearly all actives have a fitted effect of over 50% in size
Summary of the method: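 Counter screen for cytotoxicity in HeLa HSE-bla reporter cells. Treatment was 5 h at 37 C; viability was detected by luminescent ATP assay (CellTiter-Glo) in the same wells as the beta-lactamase read.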

[13] = qHTS assay for small molecule activators of the heat shock response signaling pathway (AID 743210; active = well fitted activation curve with a large enough effect in the signal ratio in the repeat runs, with a control signal flat, not every such curve was filed as active; the % refers to the signal ratio;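 also: HeLa cells with beta-lactamase reporter driven by heat shock elements; series mostly up to about 63 µM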)
Summary of the method: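 HeLa HSE-bla cells, overnight plating; cpd in DMSO 5 h, 37 C; LiveBLAzer B/G FRET substrate 2.5 h RT; fluorescence intensity read.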

[14] = qHTS assay to identify small molecule agonists of the peroxisome proliferator-activated receptor delta (PPARd) signaling pathway - cell viability counter screen (AID 743211); also: nearly all actives have a fitted effect of over 55% in size
Summary of the method: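 In the same wells used for beta-lactamase reporter measurement, cytotoxicity is scored by CellTiter-Glo. HEK293H PPARd-bla cells receive compound for 17 h at 37C following a 5 h settling period.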

[15] = target: Estrogen receptor (Homo sapiens) (UniProt P03372); assay: qHTS assay to identify small molecule agonists of the estrogen receptor alpha (ER-alpha) signaling pathway (AID 743075; calls by dose curve;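 also: HEK293 GripTite cells with ER-alpha and UAS-driven beta-lactamase reporter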)
Estrogen receptor (Homo sapiens), sequence (P03372 whole entry, looked up): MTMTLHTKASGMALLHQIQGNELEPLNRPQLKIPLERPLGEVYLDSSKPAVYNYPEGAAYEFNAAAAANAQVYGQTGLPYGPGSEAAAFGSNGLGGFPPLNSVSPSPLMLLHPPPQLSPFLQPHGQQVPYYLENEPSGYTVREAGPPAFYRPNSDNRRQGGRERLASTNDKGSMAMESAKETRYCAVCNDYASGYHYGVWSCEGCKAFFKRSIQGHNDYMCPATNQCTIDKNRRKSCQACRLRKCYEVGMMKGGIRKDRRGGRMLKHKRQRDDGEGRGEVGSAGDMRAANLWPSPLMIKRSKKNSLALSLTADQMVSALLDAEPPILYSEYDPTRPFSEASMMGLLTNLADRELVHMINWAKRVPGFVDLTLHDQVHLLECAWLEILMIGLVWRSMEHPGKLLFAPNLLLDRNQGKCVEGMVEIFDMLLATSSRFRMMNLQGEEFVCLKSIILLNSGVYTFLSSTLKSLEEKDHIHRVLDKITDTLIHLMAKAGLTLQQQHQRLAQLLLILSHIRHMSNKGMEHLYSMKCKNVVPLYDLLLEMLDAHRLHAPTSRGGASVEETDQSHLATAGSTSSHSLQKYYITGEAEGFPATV

[16] = target: Estrogen receptor (Homo sapiens) (UniProt P03372); assay: qHTS assay to identify small molecule agonists of the estrogen receptor alpha (ER-alpha) signaling pathway using the BG1 cell line (AID 743079); also: nearly all actives have a fitted effect of over 20% in size
[17] = qHTS assay to identify small molecule antagonists of the estrogen receptor alpha (ER-alpha) signaling pathway using the BG1 cell line (AID 743080; calls by dose curve;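 also: BG1 cells stimulated with 17beta-estradiol alongside compound; series mostly up to about 70 µM; nearly all actives have a fitted effect of over 25% in size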)
Summary of the method: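 Luminescence from a 4×ERE-luciferase reporter in BG1-Luc-4E2 cells served as read-out. Cells, pre-cultured 5 days in stripped-serum phenol-red-free medium, were exposed to compound with 17beta-estradiol co-stimulation for 21.5 h at 37 C.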

[18] = qHTS assay to identify small molecule that activate the aryl hydrocarbon receptor (AhR) signaling pathway - cell viability counter screen (AID 743086); also: nearly all actives have a fitted effect of over 45% in size; also: potency is read from the fitted curve at half-maximal effect;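 as to viability change, negative = cytotoxic: HepG2 liver cells carrying the AhR DRE luciferase reporter; series mostly up to about 70 µM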
Summary of the method: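 Cytotoxicity counter screen: CellTiter-Fluor signal (30 min, 37 C) in 4000 HepG2 cells/well carrying the DRE-luciferase reporter, following 24 h compound exposure at 37 C.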
% is scaled to controls: 0 for no effect and ±100 for the full control effect.

NCc1ccc(S(N)(=O)=O)cc1
inactive: Potency [1] | outcome [2] | outcome [3] | Potency [4] | outcome (Aromatase (Homo sapiens)) | Potency [5] | Potency [6] | Potency [7] | outcome [8] | outcome [9] | Potency [10] | outcome [11] | Potency [12] | outcome [13] | outcome [14]

OCCN1CCOCC1
inactive: Potency [1] | outcome [2] | Potency [15] | Potency [16] | outcome [17] | Potency [4] | outcome (Aromatase (Homo sapiens)) | Potency [5] | Potency [6] | Potency [18] | Potency [7] | outcome [8] | outcome [9] | Potency [10] | outcome [11] | Potency [12] | outcome [13] | outcome [14]

OC[C@@H](O)C(O)[C@@H](O)CO (some centres not stated)
inactive: Potency [1] | outcome [2] | Potency [4] | outcome (Aromatase (Homo sapiens)) | Potency [5] | Potency [18] | Potency [7] | outcome [8] | outcome [9] | outcome [11] | Potency [12] | outcome [13] | outcome [14]

Cn1c(=O)c2c(ncn2CCO)n(C)c1=O
inactive: Potency [1] | outcome [2] | outcome [3] | Potency [4] | outcome (Aromatase (Homo sapiens)) | Potency [5] | Potency [18] | outcome [9] | Potency [10] | outcome [11] | Potency [12] | outcome [13] | outcome [14]

C=CC(=O)CCCCC
inactive: Potency [1] | outcome [2] | Potency [4] | outcome (Aromatase (Homo sapiens)) | Potency [5] | Potency [6] | Potency [18] | Potency [7] | outcome [9] | Potency [10] | outcome [11] | Potency [12] | outcome [13] | outcome [14]

COc1c2occc2c(OC)c2c(=O)cc(C)oc12
inactive: Potency [1] | outcome [2] | Potency [4] | outcome (Aromatase (Homo sapiens)) | Potency [5] | Potency [18] | Potency [7] | outcome [8] | outcome [9] | Potency [10] | outcome [11] | Potency [12] | outcome [13] | outcome [14]

Cc1ccc(C(C)NC(=O)[C@@H](NC(=O)OC(C)C)C(C)C)cc1 (some centres not stated)
inactive: Potency [1] | outcome [2] | outcome [3] | Potency [4] | outcome (Aromatase (Homo sapiens)) | Potency [5] | Potency [6] | Potency [7] | Potency [10] | outcome [11] | Potency [12] | outcome [13] | outcome [14]

CCn1cc(C(=O)O)c(=O)c2cnc(N3CCCC3)nc21
inactive: Potency [1] | outcome [2] | outcome [3] | Potency [4] | Potency [18] | activity change, negative = cytotoxicity [9] -3.06% [at 13.2 µM] | activation [10] -1.91% [at 8.36 µM] | viability change, negative = cytotoxic [11] 0.125% [at 8.36 µM] | activity change, negative = cytotoxicity [12] 1.32% [at 13.2 µM] | activation [13] -0.943% [at 13.2 µM] | activity change, negative = cytotoxicity [14] 3.01% [at 13.2 µM]

N#Cc1cscn1
inactive: Potency [1] | outcome [2] | Potency [4] | outcome (Aromatase (Homo sapiens)) | Potency [5] | Potency [6] | Potency [18] | outcome [8] | outcome [9] | Potency [10] | outcome [11] | Potency [12] | outcome [13] | outcome [14]
active: Potency [7] 54.9 µM

O=S(=O)(O)c1ccc2c(N=Nc3ccc(S(=O)(=O)O)c4ccccc34)c(O)c(S(=O)(=O)O)cc2c1
inactive: activity, negative = inhibition [1] -4.92% [at 8.44 µM] | outcome [2] | outcome [3] | activity, negative = inhibition (Aromatase (Homo sapiens)) -13.1% [at 8.47 µM] | viability change, negative = cytotoxic [18] -5.27% [at 8.47 µM] | Potency [7] | ratio activity, negative = inhibition [8] -16.6% [at 5.95 µM] | activity change, negative = cytotoxicity [9] -3.57% [at 5.95 µM] | activation [10] 7.21% [at 8.36 µM] | viability change, negative = cytotoxic [11] -0.964% [at 8.36 µM] | activity change, negative = cytotoxicity [12] 0.481% [at 5.95 µM] | activity change, negative = cytotoxicity [14] 3.44% [at 5.95 µM]
active: Potency [4] 9.44 µM | Potency [5] 18.8 µM | Potency [18] 13.3 µM

CC(C)OC(=O)CCC(=O)OC(C)C
inactive: Potency [1] | outcome [2] | outcome [3] | Potency [4] | outcome (Aromatase (Homo sapiens)) | Potency [5] | Potency [6] | Potency [18] | Potency [7] | outcome [9] | outcome [11] | Potency [12] | outcome [14]

Cc1ccnc(N)c1
inactive: Potency [1] | outcome [2] | outcome [3] | Potency [4] | outcome (Aromatase (Homo sapiens)) | Potency [5] | Potency [18] | Potency [7] | outcome [8] | outcome [9] | Potency [10] | outcome [11] | Potency [12] | outcome [13] | outcome [14]

OCC(O)CN1CCN(c2ccccc2)CC1 (configuration not stated)
inactive: Potency [1] | outcome [2] | outcome [3] | Potency [4] | outcome (Aromatase (Homo sapiens)) | Potency [5] | Potency [6] | Potency [7] | outcome [8] | outcome [9] | Potency [10] | Potency [12] | outcome [13] | outcome [14]

CC(C)=CCC/C(C)=C/COC=O
inactive: Potency [1] | outcome [2] | outcome [3] | Potency [4] | outcome (Aromatase (Homo sapiens)) | Potency [5] | Potency [18] | Potency [7] | outcome [8] | outcome [9] | Potency [10] | outcome [11] | Potency [12] | outcome [13] | outcome [14]

Cn1c(=O)c2[nH]c(Br)nc2n(C)c1=O
inactive: outcome [2] | outcome [3] | Potency [4] | outcome (Aromatase (Homo sapiens)) | Potency [5] | Potency [18] | Potency [7] | outcome [9] | Potency [10] | outcome [11] | Potency [12] | outcome [13] | outcome [14]
active: Potency [1] 26.6 µM

O/N=C/C=N/O
inactive: Potency [1] | outcome [2] | outcome [3] | Potency [4] | outcome (Aromatase (Homo sapiens)) | Potency [5] | Potency [18] | Potency [7] | outcome [8] | Potency [10] | outcome [11] | Potency [12] | outcome [14]

CC(O)COC(C)(C)C (configuration not stated)
inactive: Potency [1] | outcome [2] | outcome [3] | Potency [4] | outcome (Aromatase (Homo sapiens)) | Potency [5] | Potency [7] | outcome [8] | outcome [9] | Potency [10] | outcome [11] | Potency [12] | outcome [13] | outcome [14]

CC(Oc1cc(Cl)ccc1Cl)C(=O)O (configuration not stated)
inactive: Potency [1] | outcome [2] | outcome [3] | Potency [4] | outcome (Aromatase (Homo sapiens)) | Potency [6] | Potency [18] | Potency [7] | outcome [8] | outcome [9] | outcome [11] | Potency [12] | outcome [13] | outcome [14]

Cc1cccc(Cl)c1
inactive: Potency [1] | outcome [2] | outcome [3] | Potency [4] | outcome (Aromatase (Homo sapiens)) | Potency [5] | Potency [6] | Potency [18] | Potency [7] | Potency [10] | outcome [11] | Potency [12] | outcome [13] | outcome [14]
